Experimental data as given in PubChem BioAssay (NCI).
Several values for one entry are separate records, joined by “and”; a condition that tells them apart may be missing. Identical values can stand only once. The panel holds about 83,000 compounds, 20% with a hit somewhere; the sample as a whole holds those more often.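 How to read the values: 0–100, growth inhibition (40 = 60% inhibited); 0, no net growth; -100 to 0, cell death (-40 = 40% of starting cells died; -100 = all dead).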 Values without a mark were called inactive. Activity calls are given as the source filed them. Rule for the calls: active = growth percent below 10; inactive = the rest.

tested on: MDA-MB-468 breast; assay: NCI-60 one-dose screen, 48 h (100 = growth as untreated, 0 = no growth, -100 = all killed); details: 10 µM unless noted

Compound	growth
C/C(Cc1ccc(Cl)cc1)=C(/c1ccc(Cl)cc1)c1ccc(OCCN(C)C)cc1	17.2%
Cn1c(N)c(N=O)c(=O)n(C)c1=O	122% and 112%
COc1nc2c(c(=O)n1C)N=C1c3ccccc3C(=O)C1C(c1ccccc1)N2 (stereo not given)	82.5%
CNC(=O)c1cc(Oc2ccc3c(c2)sc2nc(-c4ccc(NC(=O)[C@@H](NC(=O)OC)C(C)C)cc4)cn23)ccn1	28.4%
O=C(CSc1nnc(-c2ccc(Cl)cc2)n1-c1ccccc1)Nc1ccc(Br)cc1	59.1%
CNCCCNc1nc2ccccc2c2c(=O)c3cc(Cl)ccc3sc12	18.4%
Cn1c(=O)c2[nH]c(CC(=O)O)nc2n(C)c1=O	107%
CCOC(=O)c1c(C)oc2ncnc(N3CCN(C(=S)Nc4ccccc4)CC3)c12	85.2%
COC(=O)[C@]12CC[C@@H](C)[C@H](C)[C@@H]1C1=CC[C@@H]3[C@@]4(C)C(C=O)=C[C@@](C)(COC(=O)/C=C/c5ccccc5)[C@@H]4[C@H](O)C[C@@]3(C)[C@]1(C)CC2	14.9%
CN(C)/N=C/c1ccccc1O	97.8%
CN1C2CCC1/C(=C\c1ccc(Cl)cc1)C1=C2[C@@H](c2ccc(Cl)cc2)C(C#N)=C(N)O1 (stereo not given in full)	77.9%
CN(C)CCn1c2ccc(Br)cc2c2nc3ccccc3nc21	13%
C[C@H]1[C@H](C)CC[C@]2(C(=O)O)CC[C@]3(C)C(=CC[C@@H]4[C@@]5(C)C/C(=C/c6cccnc6)[C@H](O)C(C)(C)[C@@H]5CC[C@]43C)[C@H]12	5.39% [100 µM] (active)
COCCn1cc(-c2nc(-c3cc4cccnc4[nH]3)cs2)c2cc(OC)ccc21	-24% (active)
CCCCC/C=N/Nc1nc(C)cc(=O)[nH]1	105%
COc1ccc(C(=O)Nc2ccc3nc(N4CCCCC4)cc(C)c3c2)cc1OC	73.6%
O=C(/C=C/c1ccc(C(F)(F)F)cc1)c1ccc(Nc2nc(NCCO)nc(Nc3ccc(Cl)cc3)n2)cc1	69.4%
COc1ccc(-n2c(SCc3cc(OC)c(OC)c(OC)c3)nc3ccc(C)cc3c2=O)cc1	46.8%
CCN(CC)CCOc1ccc(Cl)c(C)c1	103%
CC/C(=C(\c1ccc(OCCN2CCCCCCC2)cc1)c1ccc(OC(=O)C2CCCCC2)cc1)c1ccc(Cl)cc1	114%

Compound	growth
CN(c1ccc(Br)cc1)S(=O)(=O)c1ccc(-c2cnc(C3CC3)o2)cc1	11.7%
COc1cccc(-c2[nH]c(=S)ncc2C(=O)c2ccccc2)c1	59.4%
Cc1cc(C(=O)Nc2ncc(Cc3cccc(C(F)(F)F)c3)s2)c2ccccc2n1	1.69% (active)
CC(=NNc1ncnc2ccccc12)c1ccc(S(C)(=O)=O)cc1	103%
Cc1ccc(C2CC(c3cccc(Nc4ccncc4)c3)=NN2c2ccccc2)cc1 (stereo not given)	-78.5% (active)
COc1ccc(C(C)=O)cc1S(=O)(=O)Nc1c(N)nc(SC)[nH]c1=O	97.6%
COc1ccc2nc(-c3ccc(-n4cncc4-c4ccc(OC)c(N)c4)cc3)sc2c1	114%
COC(=O)c1[nH]nc2c1C1(C(=O)c3cccc4cccc1c34)C(C#N)=C(N)O2 (stereo not given)	86.3%
CCCCN(CCCC)C(=O)[C@H](CC)[C@@H]1CC[C@@H](C)[C@@H]([C@H](C)[C@@H](O)[C@@H](C)C(=O)[C@H](CC)C2O[C@]3(C=CC(=O)[C@]4(CC[C@@](C)([C@H]5CC[C@](O)(CC)[C@H](C)O5)O4)O3)[C@H](C)C[C@@H]2C)O1 (stereo not given in full)	-11.5% (active)
O=C(N/N=C/c1cccc(O)c1O)c1ccccc1	-12.6% (active)
COc1ccc(N=Cc2c(O)ccc3c2oc2cc(Cl)c(O)c(Cl)c23)cc1	72.5%
O=C(CCn1c[n+](CC(=O)c2ccc(F)cc2)c2ccccc21)Nc1cccc2cccnc12	-15.5% (active)
COc1ccc(-c2onc(N)c2-c2cc(OC)c3c(c2)OCO3)cc1	-29.2% (active)
COC(=O)c1nc(N)nc(C(=O)OC)c1C(=O)c1cccc2ccccc12	97.6%
CNC(=O)c1cc(Oc2ccc3nc(NC(=O)NC(C)C)sc3c2)ccn1	34.3%
CCCCCC(/C=N\NC(=S)N/N=C/C(=C/c1ccccc1)CCCCC)=C\c1ccccc1	47.4%
CC(C)=CCc1c2c(c(O)c3c1O[C@]14C(=C[C@@H]5C[C@H]1C(C)(C)O[C@@]4(C/C=C(/C)C(=O)O)C5=O)C3=O)CC(O)C(C)(C)O2 (stereo not given in full)	-55.7% (active)
O=[N+]([O-])c1c(F)cccc1Nc1cccc(F)c1	127%
Cc1cc(N2CCCCCC2)nc(N2CCN(CC(=O)Nc3ccc4c(ccn4Cc4ccccc4)c3)CC2)n1	17.4%
C#CCNC(=S)N/N=C(\C)c1ccccn1	-31.4% (active)
